In PubChem BioAssay (NCATS):
Inconclusive results are not listed. Active and inactive are the calls of the source. Calls come from the whole dose curve; as a rule, active = well fitted curve in the direction sought with a large enough effect; inconclusive = small, poorly fitted or top-dose-only effect, or another doubt; inactive = no such curve, though single readings can be large; an effect the other way counts as inactive or inconclusive.

Tests used:
[1] = molecular target: Phospholipid hydroperoxide glutathione peroxidase GPX4 (Homo sapiens) (UniProt P36969); experiment: Primary qHTS Assay for Inhibitors of Recombinant Selenoprotein Glutathione Peroxidase 4 (GPX4) (AID 1845192); details: recombinant GPX4, GR-coupled NADPH fluorescence, 15 min; series mostly up to 50 µM; note: nearly all actives have a fitted effect of over 65% in size; for activity change, negative = inhibition: % is set by controls: 0 for no effect and ±100 for the full control effect
Summary of the method: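 GR-coupled readout: 100 nM GR, 1 mM GSH, 0.5 mM NADPH; NADPH fluorescence (ex 340/em 450 nm) read at t=0 and after 15 min RT. GPX4 200 nM, preincubated 30 min with compound; substrate 0.5 mM CHP.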

[2] = Primary fluorescence-based thiol-reactive (MSTI) qHTS assay for identification of artifact compounds. (AID 1845221); details: MSTI thiol-reactivity probe, 1 h; series mostly up to 53.8 µM;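 note: thiol-reactive compounds lower the probe fluorescence signal; nearly all actives have a fitted effect of over 65% in size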
Summary of the method: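 MSTI probe at 4 uM final in 2% DMSO/PBS pH 7.4; compounds, 1 h at room temperature in dark. Fluorescence Ex/Em 525/598 nm, normalised to Acetyl-MSTI and MSTI, fitted to 4-parameter Hill.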

[3] = test system: Nanoluciferase (engineered Oplophorus gracilirostris luciferase); experiment: Primary Nanoluciferase (NLuc) qHTS assay for identification of artifact compounds. (AID 1845222); details: NLuc-conditioned medium, Nano-Glo luminescence, 5 min; series mostly up to 54.1 µM;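 note: NLuc secreted into diluted conditioned medium of S16 cells; 0% = DMSO and -100% = no enzyme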
Summary of the method: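 Concentration-response data were obtained by luminescence after 5 min with Nano-Glo substrate at 1:100. The enzyme was diluted S16 NLuc-expressing cell medium, preincubated with compound for 15 min at RT. Curves were fitted with a 4-parameter Hill model.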

[4] = Primary redox qHTS assay for identification of artifact compounds. (AID 1845223); details: Amplex Red/HRP redox cycling with DTT, fluorescence; series mostly up to 53.8 µM;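 note: 0% = DMSO and 100% = reference compound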
Summary of the method: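 Amplex Red (25 uM) and HRP (250 mU/mL) in HBSS, with compounds for 15 min, then 250 uM DTT for 30 min, room temperature, dark. Fluorescence 525/598 nm read; normalized to DMSO and 10 uM DA3003; Hill fit.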

[5] = molecular target: Glutathione peroxidase 1 (Homo sapiens) (UniProt P07203); experiment: Primary qHTS Assay for Inhibitors of Recombinant Selenoprotein Glutathione Peroxidase 1 (GPX1) (AID 1845191); details: recombinant GPX1, GR-coupled NADPH fluorescence, 15 min; series mostly up to 48.8 µM; note: nearly all actives have a fitted effect of over 65% in size; for activity, negative = inhibition: % is set by controls: 0 for no effect and ±100 for the full control effect
Summary of the method: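 Recombinant GPX1 (10 nM final) was preincubated with compound for 30 min at room temperature, then reacted with 1 mM GSH, 0.5 mM CHP, 0.5 mM NADPH and 100 nM glutathione reductase; NADPH fluorescence (340/450 nm) was read at 0 and 15 min.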

[6] = molecular target: Luciferin 4-monooxygenase (Photinus pyralis) (UniProt P08659); experiment: Primary firefly luciferase (FLuc) qHTS assay for identification of artifact compounds. (AID 1845220); details: purified firefly luciferase, luminescence, 5 min; series mostly up to 54.1 µM; note: nearly all actives have a fitted effect of over 60% in size;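 for activity change, negative = inhibition: plate controls were DMSO vehicle for no effect and no enzyme for full effect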
Summary of the method: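 Reaction readout was CCD-imaged luminescence, taken 5 min after adding 10 nM purified firefly enzyme to compound-treated wells holding 10 uM luciferin and ATP in pH 7.6 buffer.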

[7] = molecular target: Cytochrome P450 3A4 (Homo sapiens) (UniProt P08684); experiment: qHTS for inhibitors of CYP3A4 against the NCATS DSHEA and TCM libraries (AID 1919971); details: recombinant CYP3A4 enzyme activity, luminescence qHTS; series mostly up to 34.1 µM;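 note: % is set by controls: 0 for no effect and ±100 for the full control effect; inhibition lowers luminescence from luciferin made by CYP3A4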
Summary of the method: (§1)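 Luminescent P450-Glo format: compounds preincubated 15 min with enzyme and luciferin substrate, reaction run 30-45 min after NADPH regeneration solution. Intraplate controls: ketoconazole for CYP3A4 and CYP2C19, sulfaphenazole for CYP2C9.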

[8] = molecular target: Cytochrome P450 2D6 (Homo sapiens) (UniProt P10635); experiment: qHTS for inhibitors of CYP2D6 against the NCATS DSHEA and TCM libraries (AID 1919972); details: CYP2D6 enzymatic inhibition, luminescence qHTS; series mostly up to 34.1 µM; note: % is set by controls: 0 for no effect and ±100 for the full control effect
Summary of the method: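 Luminescent P450-Glo read-out of CYP2D6 turnover of a luciferin substrate after NADPH-driven reaction of 30-45 min at room temperature. Compounds were first preincubated 15 min with enzyme at titrated concentrations; quinidine was the intraplate control.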

[9] = molecular target: Cytochrome P450 2C9 (Homo sapiens) (UniProt P11712); experiment: qHTS for inhibitors of CYP2C9 against the NCATS DSHEA and TCM libraries (AID 1919973); details: recombinant CYP2C9 enzyme activity, luminescence; series mostly up to 34.1 µM;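 note: luminogenic pro-luciferin CYP2C9 substrate turned into luciferin with NADPH regeneration; % is set by controls: 0 for no effect and ±100 for the full control effect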
Summary of the method: as §1

Chain of Glutathione peroxidase 1 (Homo sapiens) (P07203 whole entry, looked up): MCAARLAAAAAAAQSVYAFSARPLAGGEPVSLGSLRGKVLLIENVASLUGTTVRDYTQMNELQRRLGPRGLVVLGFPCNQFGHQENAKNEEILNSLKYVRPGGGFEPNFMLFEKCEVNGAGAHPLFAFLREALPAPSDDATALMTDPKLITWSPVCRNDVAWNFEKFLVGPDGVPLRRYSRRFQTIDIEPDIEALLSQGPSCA
Chain of Phospholipid hydroperoxide glutathione peroxidase GPX4 (Homo sapiens) (P36969 whole entry, looked up): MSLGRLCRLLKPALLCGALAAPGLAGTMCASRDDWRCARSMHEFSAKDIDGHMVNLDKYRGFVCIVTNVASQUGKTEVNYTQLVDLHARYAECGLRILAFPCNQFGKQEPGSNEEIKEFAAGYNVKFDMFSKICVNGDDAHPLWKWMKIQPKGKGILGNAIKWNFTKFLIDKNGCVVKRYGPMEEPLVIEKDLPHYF
Chain of Cytochrome P450 2D6 (Homo sapiens) (P10635 whole entry, looked up): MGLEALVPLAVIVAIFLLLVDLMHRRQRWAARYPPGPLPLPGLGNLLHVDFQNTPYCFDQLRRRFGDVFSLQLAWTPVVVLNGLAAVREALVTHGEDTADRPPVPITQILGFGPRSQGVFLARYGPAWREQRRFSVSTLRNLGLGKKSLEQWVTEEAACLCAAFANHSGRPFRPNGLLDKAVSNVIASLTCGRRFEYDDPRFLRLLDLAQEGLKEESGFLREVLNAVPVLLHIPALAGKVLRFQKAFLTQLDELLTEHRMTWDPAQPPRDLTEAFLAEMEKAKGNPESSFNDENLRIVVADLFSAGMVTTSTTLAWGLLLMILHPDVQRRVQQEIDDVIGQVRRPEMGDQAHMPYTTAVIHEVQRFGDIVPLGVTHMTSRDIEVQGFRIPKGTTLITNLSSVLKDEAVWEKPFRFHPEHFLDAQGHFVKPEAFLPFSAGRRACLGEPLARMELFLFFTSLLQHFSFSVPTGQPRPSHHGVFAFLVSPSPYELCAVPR
Chain of Cytochrome P450 2C9 (Homo sapiens) (P11712 whole entry, looked up): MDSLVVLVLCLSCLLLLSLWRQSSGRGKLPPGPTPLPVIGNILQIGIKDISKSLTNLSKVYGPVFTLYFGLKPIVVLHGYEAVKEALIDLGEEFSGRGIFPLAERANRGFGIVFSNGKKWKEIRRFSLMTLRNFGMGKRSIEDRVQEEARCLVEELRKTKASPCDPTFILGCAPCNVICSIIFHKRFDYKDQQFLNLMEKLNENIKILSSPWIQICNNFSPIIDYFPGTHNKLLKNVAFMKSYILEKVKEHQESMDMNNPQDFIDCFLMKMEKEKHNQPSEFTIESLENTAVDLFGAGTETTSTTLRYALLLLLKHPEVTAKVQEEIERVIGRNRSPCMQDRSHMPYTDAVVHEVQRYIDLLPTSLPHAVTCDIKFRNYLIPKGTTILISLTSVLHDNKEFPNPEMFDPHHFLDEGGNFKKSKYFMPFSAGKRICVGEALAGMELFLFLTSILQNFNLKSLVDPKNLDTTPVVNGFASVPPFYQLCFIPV
Chain of Cytochrome P450 3A4 (Homo sapiens) (P08684 whole entry, looked up): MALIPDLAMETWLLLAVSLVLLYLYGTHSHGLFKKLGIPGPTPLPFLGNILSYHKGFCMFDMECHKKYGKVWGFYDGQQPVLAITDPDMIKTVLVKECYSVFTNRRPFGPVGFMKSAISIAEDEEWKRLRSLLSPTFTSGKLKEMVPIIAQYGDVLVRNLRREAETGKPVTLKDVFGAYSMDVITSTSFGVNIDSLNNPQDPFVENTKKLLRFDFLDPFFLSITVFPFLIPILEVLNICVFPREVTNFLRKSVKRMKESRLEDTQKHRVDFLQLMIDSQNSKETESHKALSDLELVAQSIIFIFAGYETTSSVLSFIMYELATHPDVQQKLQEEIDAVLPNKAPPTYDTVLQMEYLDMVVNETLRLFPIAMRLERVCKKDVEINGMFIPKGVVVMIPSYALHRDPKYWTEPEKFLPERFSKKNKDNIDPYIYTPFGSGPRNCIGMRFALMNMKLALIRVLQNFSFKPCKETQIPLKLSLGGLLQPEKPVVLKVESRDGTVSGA

N#CC(OC1OC(COC2OC(CO)C(O)C(O)C2O)C(O)C(O)C1O)c1ccccc1 (stereo not given)
inactive: Potency [1] | Potency [2] | outcome [3] | outcome [4]

COC(=O)[C@@]12C(=O)C(C)C(=O)[C@]1(C)C(C)=C[C@H]1[C@]3(C=O)CC[C@H](OC(C)=O)C(C)(C)[C@H]3CC[C@@]12C (stereo not given in full)
inactive: Potency [5] | Potency [1] | outcome [3] | outcome [4]

CN1[C@H]2C[C@H](OC(=O)[C@H](CO)c3ccccc3)C[C@@H]1[C@@H](O)C2
inactive: Potency [1] | Potency [2] | outcome [3] | outcome [4]

C[C@@H]([C@H](O)c1ccccc1)N(C)C
inactive: Potency [1]

COCC1OC(=O)c2coc3c2C1(C)C1=C(C3=O)C2CCC(=O)C2(C)CC1O (stereo not given)
inactive: Potency [5] | Potency [1] | outcome [3] | outcome [4]

CCC1C(C)=NN=C(c2ccc(OC)c(OC)c2)c2cc(OC)c(OC)cc21 (stereo not given)
inactive: Potency [1]

CN1C(=O)c2ccccc2NC(=O)C1Cc1ccccc1 (stereo not given)
inactive: Potency [5] | Potency [1] | outcome [3] | outcome [4]

CCc1c(C(=O)C(N)=O)c2c(OCC(=O)OC)cccc2n1Cc1ccccc1
inactive: Potency [1] | Potency [6] | Potency [2] | outcome [3] | outcome [4]

COc1cc2c(cc1OC)[C@@]13CCN4CC5=CCO[C@H]6CC(=O)N2[C@H]1[C@H]6[C@H]5C[C@H]43
inactive: Potency [1] | Potency [2] | outcome [3] | outcome [4]

Ic1ccccc1CNC1C2CCN(CC2)C1C(c1ccccc1)c1ccccc1 (stereo not given)
inactive: Potency [1]

CC[C@H]1CN2CC[C@H]1C[C@H]2[C@H](O)c1ccnc2ccc(OC)cc12
inactive: Potency [1] | Potency [2] | outcome [3] | outcome [4]

C/C=C(\C)C(=O)O[C@H]1[C@H](OC(C)=O)[C@]2(CO)[C@H](O)[C@H](O)[C@]3(C)C(=CCC4[C@@]5(C)CC[C@H](O[C@@H]6O[C@H](C(=O)O)[C@@H](O)[C@H](O[C@@H]7OC[C@H](O)[C@H](O[C@@H]8OC[C@H](O)[C@H](O)[C@H]8O)[C@H]7O)[C@H]6O[C@@H]6O[C@H](CO)[C@@H](O)[C@H](O)[C@H]6O)C(C)(C)C5CC[C@]43C)[C@@H]2CC1(C)C (stereo not given in full)
inactive: activity change, negative = inhibition [1] 2.03% [at 9.73 µM] | activity change, negative = thiol reactive [2] 214% [at 11.5 µM] | activity, negative = inhibition [3] 2.49% [at 11.6 µM] | redox activity (% of DA3003) [4] 9.29% [at 11.5 µM]

COC1CC(O[C@H]2CC[C@]3(C=O)C4CC[C@]5(C)[C@@H](C6=CC(=O)OC6)CC[C@]5(O)[C@@H]4CC[C@]3(O)C2)OC(C)C1O[C@@H]1O[C@H](CO)[C@@H](O)[C@H](O)[C@H]1O (stereo not given in full)
inactive: Potency [1] | Potency [2] | outcome [3] | outcome [4]

COC([CH2][Hg])CNC(=O)c1ccccc1OCC(=O)O (stereo not given)
inactive: Potency [1]

Cc1cn(C[C@H](N)C(=O)O)c(=O)n(Cc2cc(-c3ccccc3)sc2C(=O)O)c1=O
inactive: Potency [1] | Potency [6] | Potency [2] | outcome [3] | outcome [4]

Oc1ccc2c3c1O[C@H]1[C@H](N(CCCl)CCCl)CC[C@@]4(O)[C@@H](C2)N(CC2CC2)CC[C@]314
inactive: activity change, negative = inhibition [1] -3.35% [at 9.73 µM] | outcome [6] inactive [at 11.6 µM] | activity change, negative = thiol reactive [2] 7.36% [at 11.5 µM] | activity, negative = inhibition [3] 1.59% [at 11.6 µM] | redox activity (% of DA3003) [4] -0.579% [at 11.5 µM]

CCNC1(c2cccs2)CCCCC1=O (stereo not given)
inactive: Potency [1]

O=[N+]([O-])C(Br)(CO)CO
inactive: Potency [1]

CN(C(=O)Cc1ccccc1)C(CN1CCCC1)c1ccccc1 (stereo not given)
inactive: Potency [1] | Potency [6] | Potency [2] | outcome [3] | outcome [4]

C[C@H]1O[C@@H](O[C@H]2C[C@@H](O)[C@]3(CO)C4C(CC[C@]3(O)C2)[C@@]2(O)CC[C@H](C3=CC(=O)OC3)[C@@]2(C)C[C@H]4O)[C@@H](O)[C@@H](O)[C@H]1O (stereo not given in full)
inactive: Potency [1] | Potency [6] | Potency [2] | outcome [3] | outcome [4]

O=C/C=C/c1ccccc1
inactive: Potency [1] | outcome [7] | outcome [8] | outcome [9]

COC(=O)N1CCN(C(=O)Cc2ccc(Cl)c(Cl)c2)[C@@H](CN2CCCC2)C1
inactive: Potency [1] | Potency [6] | Potency [2] | outcome [3]

N#CCCN
inactive: Potency [1]

N=C(N)c1ccc(CS(=O)(=O)F)cc1
inactive: Potency [1]

CNC(C)C(O)c1ccc(O)cc1 (stereo not given)
inactive: outcome [7] | outcome [8] | outcome [9]

CCN1CC2(COC)C3[C@@H](OC)C4C1C3(C1C[C@]3(O)[C@H](OC(=O)c5ccccc5)C1[C@]4(OC(C)=O)[C@@H](O)[C@@H]3OC)[C@H](OC)C[C@H]2O (stereo not given in full)
inactive: Potency [1] | Potency [6] | Potency [2] | outcome [3] | outcome [4]
